Where “and” joins values, the source holds several entries; their conditions need not be identical. Equal entries are not always repeated. Results filed as inconclusive are left out. A structure can be active in one record and inactive in another. Calls of active or inactive are those of the source. Calls follow the shape of the dose curve; as a rule, active = well fitted inhibition curve with a large enough effect in the signal ratio in the repeat runs, with a control signal flat; inconclusive = weak or mixed curves, or effect the other way; inactive = flat fitted curve, though single readings scatter; the % refers to the signal ratio.
What follows are molecules tested against D(2) dopamine receptor (Homo sapiens) (UniProt P14416) (assay: Dopamine D2 receptor (DRD2) small molecule antagonists, cell-based qHTS assay (AID 1963595)). Details: HEK293-DRD2 cAMP HTRF antagonist mode; series mostly up to 92.4 µM; activity change, negative = inhibition: at the top concentration.
Sequence of D(2) dopamine receptor (Homo sapiens) (P14416 whole entry, looked up): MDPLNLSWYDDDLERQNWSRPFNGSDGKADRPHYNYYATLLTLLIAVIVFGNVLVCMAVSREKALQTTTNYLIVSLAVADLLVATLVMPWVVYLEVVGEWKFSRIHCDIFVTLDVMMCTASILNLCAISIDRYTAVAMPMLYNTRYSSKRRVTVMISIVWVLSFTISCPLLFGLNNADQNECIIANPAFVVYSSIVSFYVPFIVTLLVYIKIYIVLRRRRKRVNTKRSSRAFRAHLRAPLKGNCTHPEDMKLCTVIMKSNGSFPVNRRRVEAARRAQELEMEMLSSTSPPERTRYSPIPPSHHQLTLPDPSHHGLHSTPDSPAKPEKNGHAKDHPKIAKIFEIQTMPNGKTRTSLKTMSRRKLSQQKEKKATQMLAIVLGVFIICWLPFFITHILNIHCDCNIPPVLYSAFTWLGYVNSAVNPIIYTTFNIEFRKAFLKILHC
How it was run: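 HTRF cAMP read-out at 665 and 620 nm emission (340 nm excitation). Antagonist mode: compounds were tested against 12 nM quinpirole in DRD2-HEK293 cells, with 200 nM NKH477 raising cAMP and 0.1 mM Ro20-1724 blocking its breakdown.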
% is scaled to controls: 0 for no effect and ±100 for the full control effect; potency is read from the fitted curve at half-maximal effect.

Structure (SMILES)	Potency	activity change, negative = inhibition
Cc1ccc(N)cc1Cl	inactive	
Cc1ncc(CNC(=O)N(CCCl)N=O)c(N)n1		-0.908% [at 42.5 µM] (inactive)
O=C(O)COc1cc(Cl)c(Cl)cc1Cl	inactive	
CCOC(=O)CC(SP(=O)(OC)OC)C(=O)OCC (configuration not stated)	inactive	
CCCC[n+]1ccc(C)cc1	inactive and 60.8 µM (active)	
CCCCCCCCCCCCCCCCn1cc[n+](C)c1	inactive	
COc1ccc(N)cc1	inactive	
O=C(O)c1ccc(=O)[nH]c1		11.9% [at 42.5 µM] (inactive)
O=[N+]([O-])c1cc(Cl)c(Cl)c(Cl)c1		0.225% (inactive)
c1ccc(NNc2ccccc2)cc1	inactive	
CCCSC(=O)Cl		0.164% (inactive)
COCCl	inactive	
O=C1C2CC=CCC2C(=O)N1SC(Cl)(Cl)Cl (configuration not stated)	inactive and 23.9 µM (active)	
CNC(=O)N(C)c1nnc(C(C)(C)C)s1	inactive	
COc1cc(N)c(Cl)cc1C(=O)NC1CN2CCC1CC2 (configuration not stated)		6.54% [at 42.5 µM] (inactive)
CCCCCCCCCl	inactive	
COc1cc(OC)nc(NC(=O)NS(=O)(=O)c2ncccc2C(=O)N(C)C)n1		6.52% (inactive)
NC(=S)c1c(Cl)cccc1Cl		0.91% (inactive)
OCCCCO	inactive	
NNC(=O)c1ccccc1		-9.63% (inactive)
O=C(NC(=O)c1c(F)cccc1F)Nc1ccc(Cl)cc1		3.27% (inactive)
Nc1ccc(Cl)c(Cl)c1	inactive	
CCOP(=O)(OCC)OP(=O)(OCC)OCC		-0.837% (inactive)
CC1C=[C-]C=C1.[C-]#[O+].[C-]#[O+].[C-]#[O+].[Mn]	inactive	
CCOP(=O)(OCC)SCCSCC	inactive	
CCCCCCCCCCCCCCCC[N+](C)(C)C		0.751% [at 42.5 µM] (inactive)
CC(C)=C[C@@H]1[C@@H](C(=O)OCc2coc(Cc3ccccc3)c2)C1(C)C		-7.77% (inactive)

Source: PubChem BioAssay (Tox21)
